Results filed as inconclusive are left out. Calls of active or inactive are those of the source. Unless noted, calls follow the shape of the dose curve; as a rule, active = well fitted curve in the direction sought with a large enough effect in the repeat runs; inconclusive = weak or mixed curves; inactive = no such curve, though single readings can be large; an effect the other way counts as inactive or inconclusive.
Columns and labels:
[1] = target: Thyrotropin receptor (Homo sapiens) (UniProt P16473); experiment: qHTS assay to identify small molecule agonists of the thyroid stimulating hormone receptor (TSHR) signaling pathway (AID 1224843; calls by dose curve; also: nearly all actives have a fitted effect of over 45% in size)
In short: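 Agonist activity read as cAMP rise via d2/cryptate HTRF competition, 1 h room-temperature detection, in HEK293 cells expressing TSHR. Fifteen-point titrations, each run in triplicate, with a 30 min room-temperature incubation beforehand.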

[2] = qHTS assay to identify small molecule agonists of H2AX (AID 1224845; active = well fitted activation curve with a large enough effect in the signal ratio in the repeat runs, not every such curve was filed as active; the % refers to the signal ratio)
In short: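 Phospho-H2AX Ser139 measured by HTRF (ex 320 nm; em 665 and 620 nm) after 24 hr antibody incubation. Compounds, 15 concentrations, 0.76% DMSO, were applied to CHO-K1 cells for 3hr at 37C before lysis.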

[3] = qHTS assay to identify small molecule agonists of the hypoxia (HIF-1) signaling pathway (AID 1224846; active = well fitted activation curve with a large enough effect in the signal ratio in the repeat runs, not every such curve was filed as active; the % refers to the signal ratio)
In short: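 In ME-180 cells bearing an HRE-bla construct, 17 h treatment with DMSO-dissolved compounds at 37C was followed by CCF4-AM loading to quantify reporter induction.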

[4] = qHTS assay to identify small molecule agonists of H2AX - cell viability counter screen (AID 1224847; calls by dose curve; also: top concentration of the series differs between compounds; nearly all actives have a fitted effect of over 30% in size)
In short: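 We seed wild-type CHO-K1 cells overnight, treat them for 3 hr at 37C with compounds in 15-concentration series, and quantify remaining viability by CellTiter-Glo luminescence.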

[5] = qHTS RealTime-Glo MT Cell Viability Assay in HepG2 cells - 24 hour (AID 1224867); also: nearly all actives have a fitted effect of over 50% in size
In short: (§1)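 HepG2 suspension premixed with RealTime-Glo reagents is plated at 600 cells per well and left 5 h at 37 C/5% CO2. Compounds in DMSO then go in, and bioluminescence reflecting viable cell number is recorded over 40 h.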

[6] = qHTS RealTime-Glo MT Cell Viability Assay in HEK293 cells - 32 hour (AID 1224868); also: nearly all actives have a fitted effect of over 50% in size; also: potency is read from the fitted curve at half-maximal effect
In short: (§2)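 Reads taken at 0, 8, 16, 24, 32 and 40 h from the same wells. HEK293 cells (600/well) carried RealTime-Glo reagents from seeding, with compound added after a 5 h settle at 37 C.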

[7] = A CellTox Green Cytotoxicity Assay to monitor cytotoxicity in HEK293 cells - 0 hour (AID 1224869); also: nearly all actives have a fitted effect of over 50% in size
In short: (§3)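 Homogeneous no-lysis format: HEK293 cell suspension mixed with CellTox Green reagent, seeded, incubated 5 h at 37 C/5% CO2, then dosed by pintool with compound in DMSO.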

[8] = A CellTox Green Cytotoxicity Assay to monitor cytotoxicity in HEK293 cells - 40 hour (AID 1224871); also: nearly all actives have a fitted effect of over 45% in size; also: potency is read from the fitted curve at half-maximal effect
In short: as §3

[9] = qHTS RealTime-Glo MT Cell Viability Assay in HepG2 cells - 8 hour (AID 1224873); also: nearly all actives have a fitted effect of over 55% in size
In short: (§4)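 Real-time viability: cells seeded at 600 per well together with NanoLuc and cell-permeant prosubstrate, compounds added after 5 h incubation. Luminescence tracked at 0, 8, 16, 24, 32 and 40 h of exposure.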

[10] = qHTS RealTime-Glo MT Cell Viability Assay in HEK293 cells - 40 hour (AID 1224874); conditions: RealTime-Glo luminescence; max response: hits give low values; also: nearly all actives have a fitted effect of over 50% in size; also: potency is read from the fitted curve at half-maximal effect
In short: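 Measured as luminescence from the same continuously cultured HEK293 wells at successive time points (0, 8, 16, 24, 32, 40 h) after compound addition. Reagent present from seeding; dosing at 5 h; incubation 37 C.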

[11] = A CellTox Green Cytotoxicity Assay to monitor cytotoxicity in HEK293 cells - 24 hour (AID 1224875); also: nearly all actives have a fitted effect of over 45% in size
In short: as §3

[12] = A CellTox Green Cytotoxicity Assay to monitor cytotoxicity in HepG2 cells - 16 hour (AID 1224876); also: nearly all actives have a fitted effect of over 45% in size
In short: (§5)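 Fluorescent DNA-binding dye, 600 HepG2 cells/well, 5 h preincubation then compound in DMSO; same plates read at 0–40 h, 37 C.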

[13] = qHTS RealTime-Glo MT Cell Viability Assay in HepG2 cells - 32 hour (AID 1224877); also: nearly all actives have a fitted effect of over 55% in size
In short: as §1

[14] = A CellTox Green Cytotoxicity Assay to monitor cytotoxicity in HepG2 cells - 24 hour (AID 1224878); also: nearly all actives have a fitted effect of over 45% in size
In short: as §5

[15] = qHTS assay to identify small molecule antagonists of the estrogen related receptor (ERR) signaling pathway from Tox21 library (AID 1224848); also: nearly all actives have a fitted effect of over 50% in size
In short: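 Luciferase luminescence (ONE-Glo, 30 min room temperature) was the read-out. Cells of the NTP-supplied ERR line, 2,000 per well, were given 6 h at 37 C before compound addition in DMSO and 18 h exposure at 37 C.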

[16] = qHTS assay to identify small molecule agonists of the estrogen related receptor (ERR) signaling pathway from Tox21 library (AID 1224849; calls by dose curve; also: nearly all actives have a fitted effect of over 15% in size); conditions: ERR reporter cell line, ONE-Glo luciferase, 18 h; at 92.4 µM (top of the series) unless noted
In short: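 Reporter cells (ERR, NTP source) treated with Tox21 10K compounds 18 h, 37 C. Readout: ONE-Glo luminescence, 30 min RT.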

[17] = qHTS RealTime-Glo MT Cell Viability Assay in HepG2 cells - 40 hour (AID 1224870); also: nearly all actives have a fitted effect of over 50% in size
In short: as §4

[18] = A CellTox Green Cytotoxicity Assay to monitor cytotoxicity in HepG2 cells - 40 hour (AID 1224879); also: nearly all actives have a fitted effect of over 40% in size
In short: as §5

[19] = qHTS RealTime-Glo MT Cell Viability Assay in HEK293 cells - 16 hour (AID 1224872)
In short: as §2

[20] = qHTS assay to identify small molecule agonists of the hypoxia (HIF-1) signaling pathway - cell viability counter screen (AID 1224844; calls by dose curve; also: nearly all actives have a fitted effect of over 50% in size)
In short: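 Same wells as the HIF-1 reporter screen; ME-180 cells carrying HRE-bla, 17 hr treatment at 37C; CellTiter-Glo luminescence read after 30 min at room temperature.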
% is scaled to controls: 0 for no effect and ±100 for the full control effect.

Chain of Thyrotropin receptor (Homo sapiens) (P16473 whole entry, looked up): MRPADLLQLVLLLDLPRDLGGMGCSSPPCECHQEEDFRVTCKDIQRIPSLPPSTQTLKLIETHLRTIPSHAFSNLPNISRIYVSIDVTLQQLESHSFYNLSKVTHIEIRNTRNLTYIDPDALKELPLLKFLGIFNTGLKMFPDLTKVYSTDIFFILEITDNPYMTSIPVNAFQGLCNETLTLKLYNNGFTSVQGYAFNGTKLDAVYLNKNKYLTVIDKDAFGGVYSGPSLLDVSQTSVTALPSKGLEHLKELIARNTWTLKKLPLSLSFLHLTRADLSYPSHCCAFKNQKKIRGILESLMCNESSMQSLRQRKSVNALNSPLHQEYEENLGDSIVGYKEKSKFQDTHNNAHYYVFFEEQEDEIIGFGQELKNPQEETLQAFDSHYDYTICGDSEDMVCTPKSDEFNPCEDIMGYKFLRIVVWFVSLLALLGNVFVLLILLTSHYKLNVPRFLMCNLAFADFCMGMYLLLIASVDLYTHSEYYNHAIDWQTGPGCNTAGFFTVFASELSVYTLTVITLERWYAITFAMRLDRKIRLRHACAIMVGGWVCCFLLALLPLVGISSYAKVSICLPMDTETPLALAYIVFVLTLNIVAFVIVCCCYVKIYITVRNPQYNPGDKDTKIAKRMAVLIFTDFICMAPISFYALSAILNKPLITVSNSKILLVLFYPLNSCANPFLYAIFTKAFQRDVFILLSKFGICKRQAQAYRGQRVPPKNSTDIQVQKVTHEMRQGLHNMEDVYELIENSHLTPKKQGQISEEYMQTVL

O=P(c1ccccc1)(c1ccccc1)c1ccccc1
inactive: Potency [1] | Potency [2] | outcome [3] | Potency [4] | outcome [5] | Potency [6] | Potency [7] | Potency [8] | outcome [9] | max response [10] -19% | Potency [11] | Potency [12] | Potency [13] | Potency [14]

O=C(c1ccco1)N1CCNCC1
inactive: Potency [1] | Potency [2] | outcome [3] | Potency [4] | Potency [15] | activity change, positive = activation [16] 3.89% [at 42.5 µM] | outcome [5] | Potency [6] | Potency [7] | Potency [17] | Potency [8] | outcome [9] | max response [10] 3.57% | Potency [11] | Potency [12] | Potency [13] | Potency [14] | Potency [18]

Cc1nc(C)c(C)nc1C
inactive: Potency [1] | Potency [2] | Potency [4] | Potency [15] | activity change, positive = activation [16] -0.837% | outcome [5] | Potency [6] | Potency [7] | Potency [17] | Potency [8] | outcome [9] | max response [10] -5.51% | Potency [11] | Potency [12] | Potency [13] | Potency [14] | Potency [18]

c1ccc(CCNc2nc(-c3ccccc3)cs2)cc1
inactive: Potency [1] | Potency [2] | outcome [3] | outcome [5] | Potency [7] | Potency [17] | Potency [19] | outcome [9] | max response [10] -22.9% | Potency [13] | Potency [18]

O=C(O)c1c2ccccc2cc2ccccc12
inactive: Potency [1] | Potency [20] | Potency [4] | outcome [5] | Potency [7] | Potency [17] | outcome [9] | Potency [11] | Potency [13] | Potency [14]
active: Potency [6] 43.5 µM | Potency [8] 34.6 µM | Potency [10] 38.8 µM

S=c1[nH][nH]c(=S)s1
inactive: Potency [1] | Potency [20] | outcome [3] | Potency [4] | outcome [5] | Potency [7] | Potency [17] | Potency [8] | outcome [9] | Potency [11] | Potency [12] | Potency [13] | Potency [14] | Potency [18]

CC1(C)CC(=O)CC(C)(C)N1
inactive: Potency [1] | Potency [2] | outcome [3] | Potency [4] | outcome [5] | Potency [7] | Potency [17] | Potency [8] | outcome [9] | max response [10] 0.817% | Potency [12] | Potency [13] | Potency [14] | Potency [18]

O=C(OCCN1CCOCC1)c1cccnc1Nc1cccc(C(F)(F)F)c1
inactive: Potency [1] | Potency [20] | Potency [4] | outcome [5] | Potency [7] | Potency [17] | Potency [8] | outcome [9] | Potency [11] | Potency [12] | Potency [13] | Potency [14] | Potency [18]

O=S(=O)(O)c1cc(Cl)c(Cl)cc1Cl
inactive: Potency [1] | Potency [2] | outcome [3] | Potency [4] | outcome [5] | Potency [6] | Potency [7] | Potency [17] | Potency [8] | Potency [19] | outcome [9] | max response [10] -19.4% | Potency [11] | Potency [13] | Potency [18]

CC(C(=O)O)c1ccc(/C=C2\CCCCC2=O)cc1 (stereo not drawn)
inactive: Potency [1] | Potency [2] | outcome [3] | Potency [4] | outcome [5] | Potency [7] | Potency [17] | Potency [8] | outcome [9] | max response [10] 21% | Potency [11] | Potency [13] | Potency [14] | Potency [18]

CC(COc1ccccc1)NC(C)C(O)c1ccc(O)cc1 (stereo not drawn)
inactive: Potency [1] | Potency [20] | Potency [4] | Potency [15] | activity change, positive = activation [16] 0.415% [at 42.5 µM] | outcome [5] | Potency [6] | Potency [7] | Potency [17] | Potency [8] | Potency [19] | outcome [9] | max response [10] -6.13% | Potency [11] | Potency [12] | Potency [13] | Potency [14] | Potency [18]

CCOC(=O)CC(O)(CC(=O)OCC)C(=O)OCC
inactive: Potency [1] | Potency [20] | outcome [3] | Potency [4] | outcome [5] | Potency [7] | Potency [17] | Potency [8] | Potency [19] | outcome [9] | Potency [11] | Potency [12] | Potency [13] | Potency [14]

CC(CCl)OC(C)CCl (stereo not drawn)
inactive: Potency [1] | Potency [20] | outcome [3] | Potency [4] | outcome [5] | Potency [7] | Potency [8] | Potency [19] | outcome [9] | max response [10] -1.61% | Potency [11] | Potency [12] | Potency [13] | Potency [14] | Potency [18]

OCCCO
inactive: Potency [1] | Potency [20] | Potency [4] | outcome [5] | Potency [7] | Potency [17] | Potency [8] | Potency [19] | outcome [9] | max response [10] 16.2% | Potency [11] | Potency [13] | Potency [14]

CCCCCCCCOCCCN
inactive: Potency [1] | Potency [20] | Potency [4] | outcome [5] | Potency [6] | Potency [7] | Potency [8] | Potency [19] | outcome [9] | max response [10] 2.92% | Potency [11] | Potency [12] | Potency [13] | Potency [14] | Potency [18]

CCN(CC)CC(=O)OCC(=O)[C@@]1(O)CC[C@H]2[C@@H]3CCC4=CC(=O)CC[C@]4(C)[C@H]3[C@@H](O)C[C@@]21C
inactive: Potency [1] | Potency [20] | Potency [4] | outcome [5] | Potency [7] | Potency [17] | Potency [8] | Potency [19] | outcome [9] | max response [10] -1.53% | Potency [11] | Potency [12] | Potency [13] | Potency [14] | Potency [18]

From PubChem BioAssay (Tox21)
